Inconclusive results are not listed. The source made the active and inactive calls. Calls come from the whole dose curve; as a rule, active = well fitted inhibition curve with a large enough effect; inconclusive = small, poorly fitted or top-dose-only effect; inactive = no such curve, though single readings can be large or run the other way.
Experiment: S16 Schwann cell PMP22 intronic element firefly luciferase assay (AID 624032); note: nearly all actives have a fitted effect of over 30% in size
Conditions: S16 rat Schwann cells, PMP22 element FLuc, 24 h; series mostly up to 25.7 µM; activity change, negative = inhibition: at the top concentration
Description: Charcot-Marie-Tooth-Association [CMTA]
National Center for Advancing Translational Sciences [NCATS]
Charcot-Marie-Tooth (CMT) disease was first characterized by Jean-Martin Charcot and Pierre Marie in France and, independently, by Howard Henry Tooth in England in 1886. CMT is one of the most common inherited neurological diseases, affecting approximately 1 in 2,500 Americans. […] The most prevalent type of CMT is known as CMT1A and caused by a duplication of the PMP22 gene which leads to over-expression of this protein. PMP22 is a glycosylated intrinsic membrane protein accounting for 2-5% of the myelin protein content, and its over-expression results in demyelination and subsequently axonal loss.
A pair of cellular transcription-based assays was developed in the S16 rat Schwann cell lines (Hai, M., et al., 2002) stably transfected with orthogonal reporters - firefly luciferase (Fluc) and beta-lactamase (beta-Lac) - whose expression is driven by an intronic regulatory element of the PMP22 gene (Jones, E.A., et al., 2011) to recapitulate endogenous expression of PMP22. The current assay employs Fluc to report on PMP22 expression. A comprehensive library of approved drugs, the NCGC Pharmaceutical Collection (Huang, R., et al., 2011), was screened in the cross-validating platform of the orthogonal reporter assays to identify drug modulators inhibitory towards PMP22 expression.
A set of counter-screens was devised to address non-specific activity of the library. An ATP-dependent CellTiter-Glo assay (developed by Promega Corp) was utilized to control cell viability. In addition, biochemical Fluc enzyme assay was performed to assess direct inhibition of the Fluc enzymatic activity.
Hai, M., Muja, N., DeVries, G.H., Quarles, R.H. and Patel, P.I. Comparative analysis of Schwann cell lines as model systems for myelin gene transcription studies. J Neurosci Res, 2002. 69(4): pp 497-508
Huang, R., Southall, N., Wang, Y., Yasgar A., Shinn P., Jadhav, A. , Nguyen, D.-T. and Austin, C.P., The NCGC pharmaceutical collection: a comprehensive resource of clinically approved drugs enabling repurposing and chemical genomics. Sci Transl Med, 2011. 3(80): p. 80ps16.
S16 Schwann cell PMP22 intronic element firefly luciferase assay
The FLuc-expressing S16 cells were seeded in white solid 1536-well plates at between 500-750 cells/4uL in DMEM medium containing 10% FBS, w/o phenol red. After overnight incubation at 37 degree Celsius/5% C02, 23 nL of compounds or DMSO were delivered to each well using a pin tool, followed by 24h-incubation at 37 degree Celsius/5% C02. Then 4 uL ONE-Glo luminescent substrate mix (Promega) was added to each well. Luminescence was measured on a ViewLux plate reader (Perkin Elmer). The % activity was determined by normalizing to the average readings of PTC124 (a positive control) - treated cells relative to DMSO-treated cells (0% Activity). The concentration-effect curves were then classified based on curve quality (r2), response magnitude and degree of measured activity.
Potency is the fitted concentration of half-maximal effect.

Structure (SMILES) | activity change, negative = inhibition | Potency
COC1CC(O[C@H]2/C(C)=C/CC3CC(C[C@]4(CCC(C)C(C5CCCCC5)O4)O3)OC(=O)[C@H]3C=C(C)/C(=N/O)C4OC/C(=C\C=C\[C@@H]2C)[C@@]43O)OC(C)C1O (stereo not given in full) | 13.7% [at 57.5 µM] (inactive) | –
Cc1cccc(CN2CCN([C@@H](c3ccccc3)c3ccc(Cl)cc3)CC2)c1 | -29.8% (inactive) | –
CCC(C)C(=O)OC1CCC=C2C=CC(C)C(CCC3CC(O)CC(=O)O3)[C@@H]21 (stereo not given in full) | 15.5% [at 57.5 µM] (inactive) | –
CC(=O)N(C[C@@H](C)C(=O)O)c1c(I)cc(I)c(N)c1I | 5.6% (inactive) | –
CN(C)CCOC(=O)[C@@H](c1ccccc1)C1(O)CCCC1 | 61% [at 57.5 µM] (inactive) | –
NC(=O)c1cc[n+](CC2=C(C(=O)[O-])N3C(=O)[C@@H](NC(=O)Cc4cccs4)[C@@H]3SC2)cc1 | -4.18% (inactive) | –
CCC(=O)O[C@@H]1[C@H](C)O[C@H](O[C@H]2[C@@H](N(C)C)[C@H](O)[C@@H](O[C@@H]3[C@@H](CC=O)C[C@@H](C)[C@@H](O)/C=C\C=C/C[C@@H](C)OC(=O)C[C@@H](OC(=O)CC)[C@H]3OC)O[C@H]2C)C[C@]1(C)O | 8.16% (inactive) | –
Cn1nnnc1SCC1=C(C(=O)O)N2C(=O)[C@@H](NC(=O)[C@@H](O)c3ccccc3)[C@@H]2SC1 | 0.233% (inactive) | –
NC[C@@H]1O[C@H](O[C@H]2[C@H](O)[C@H](O[C@@H]3O[C@H](CO)[C@@H](O)[C@H](N)[C@@H]3O)[C@@H](N)C[C@H]2N)[C@@H](O)[C@H](O)[C@@H]1O | -0.0999% (inactive) | –
CC(C)C1CCC(C(=O)NC(Cc2ccccc2)C(=O)O)CC1 (stereo not given) | 12.8% [at 57.5 µM] (inactive) | –
C[C@@]12CC[C@H]3[C@@H](CCC4=CC(=O)CC[C@]43C)[C@H]1CC[C@H]2C(=O)CO | -1.65% (inactive) | –
COC(=O)N/N=C/C1=C[N+](=O)c2ccccc2[N+]1=O | 0.1% [at 57.5 µM] (inactive) | –
CC(=O)C[C@H](c1ccc([N+](=O)[O-])cc1)c1c(O)c2ccccc2oc1=O | -9.04% (inactive) | –
CCCC[C@H](CC)CN1CN(C[C@@H](CC)CCCC)CC(C)(N)C1 | -22.6% (inactive) | –
NCC1CCC(N)C(O[C@@H]2C(O)[C@H](O[C@H]3OC(CO)C(O)C(N)C3O)[C@@H](N)C[C@H]2N)O1 (stereo not given in full) | 12.8% [at 57.5 µM] (inactive) | –
CS(=O)(=O)c1ccc([C@H](O)[C@H](CF)NC(=O)C(Cl)Cl)cc1 | 0.486% (inactive) | –
CCC1OC(=O)CC(O)C(C)[C@@H](O[C@@H]2OC(C)[C@H](O[C@@H]3C[C@@](C)(O)C(O)C(C)O3)C(N(C)C)C2O)[C@H](CC=O)CC(C)C(=O)/C=C/C(C)=C/[C@@H]1COC1OC(C)C(O)C(OC)[C@@H]1OC (stereo not given in full) | -5.4% [at 57.5 µM] (inactive) | –
CC[C@H]1NC(=O)c2cc(S(N)(=O)=O)c(Cl)cc2N1 | 5.06% (inactive) | –
CNC1CC(N)[C@H](O)[C@@H](O[C@@H]2OC(CO)C3OC4(OC(C(N)CO)C(O)C(O)C4O)O[C@@H]3[C@H]2O)C1O (stereo not given in full) | -5.15% [at 57.5 µM] (inactive) | –
CCN(CC)CCOC(=O)[C@@H](Cc1cccc2ccccc12)C[C@@H]1CCCO1 | 12.7% (inactive) | –

Structure (SMILES) | activity change, negative = inhibition | Potency
CN[C@H]1[C@H](O)[C@@H](O[C@@H]2[C@H](O)[C@@H](O[C@H]3OC(CN)=CC[C@H]3N)[C@@H](N)C[C@H]2N)OC[C@@]1(C)O | 4.55% (inactive) | –
Nc1nc(NC2CC2)c2ncn([C@H]3C=C[C@@H](CO)C3)c2n1 | 7.76% [at 57.5 µM] (inactive) | –
C[C@H](C(=O)O)c1cccc(Oc2ccccc2)c1 | -1.31% (inactive) | –
C1CCN2C[C@@H]3C[C@@H](CN4CCCC[C@H]34)[C@H]2C1 | -19.5% (inactive) | –
Cc1ccc2c(c1)c1c3n2CCN[C@H]3CCC1 | -17.6% [at 57.5 µM] (inactive) | –
CN1C(=O)C[C@H](c2ccccc2)C1=O | -18.3% [at 57.5 µM] (inactive) | –
O=C(O)[C@@H]1[C@@H]2C[C@H]3c4[nH]c5ccccc5c4CCN3C[C@@H]2CC[C@@H]1O | -22.6% (inactive) | –
CCCC(=O)O[C@]1(C(=O)CO)CCC2[C@@H]3CCC4=CC(=O)CC[C@]4(C)C3C(O)C[C@]21C (stereo not given in full) | 1.27% [at 57.5 µM] (inactive) | –
C[C@@H]1C[C@H]2[C@@H]3C[C@H](F)C4=CC(=O)C=C[C@@]4(C)[C@]3(F)[C@H](O)C[C@]2(C)[C@@]1(O)C(=O)CO | -3.98% (inactive) | –
COCC(=O)Nc1c(I)c(C(=O)NC[C@@H](O)CO)c(I)c(C(=O)N(C)C[C@@H](O)CO)c1I | -3.69% (inactive) | –
C[C@]12C=CC(=O)C=C1CCC1C2C(O)C[C@]2(C)C1CC[C@]2(O)C(=O)CO (stereo not given in full) | 18.8% [at 57.5 µM] (inactive) | –
C[C@@H](C(=O)O)c1ccc(C(=O)c2ccccc2)s1 | 130% (inactive) | –
NC(CCC(=O)N[C@@H](CS)C(=O)NCC(=O)O)C(=O)O (stereo not given in full) | -12.1% [at 57.5 µM] (inactive) | –
C[C@@H]1Cc2ccccc2N1NC(=O)c1ccc(Cl)c(S(N)=O)c1 (stereo not given in full) | – | 3.46 µM (active)
NS(=O)(=O)c1cc2c(cc1C(F)(F)F)N[C@H](Cc1ccccc1)NS2(=O)=O | -4.16% (inactive) | –
CC[C@](C)(CN(C)C)OC(=O)c1ccccc1 | 9.28% (inactive) | –
COc1ccc(OC)c([C@H](O)CNC(=O)CN)c1 | -7.45% (inactive) | –
C[C@]1(c2ccccc2)OC(C(=O)O)=CC1=O | -0.48% [at 57.5 µM] (inactive) | –
COc1ccc2cc1Oc1ccc(cc1)CC1c3c(cc4c(c3Oc3cc5c(cc3OC)CCN(C)C5C2)OCO4)CCN1C (stereo not given) | 2.57% [at 57.5 µM] (inactive) | –
O=C1OC(CO)C(O)C(O)C1O (stereo not given) | -2.76% [at 57.5 µM] (inactive) | –

Reference: PubChem BioAssay (NCATS)
